HT1080 IDH1KD tx: kills HT-1080 cells with IDH1 knockdown; Potency, µM (doses to about 46.1 µM), for the others: at the highest dose activity, negative = toxicity, most hits filed as cytotoxic; HT-1080 IDH1 knockdown viability, ATP luminescence, 48 h; hit rate 2% among 360,000;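 also: 0% = DMSO wells and -100% = cell-free medium wells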
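Knockdown cells (IDH1KD HT-1080) received compounds 2 h after plating at 750 cells/well and were kept 48 h at 37 °C in 5% FBS RPMI. A CellTiter-Glo luminescence read gave % activity for curve fitting.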
MCF10A rerep: induces DNA re-replication in MCF 10a normal breast cells. MCF 10A DNA re-replication, Hoechst nuclear intensity, 48 h. Potency, µM (series often up to 46.1 µM), without a hit: top-dose activity, positive = re-replication, usual class: activators. hit rate 2.9% among 350,000; also: % of control where 0% means no effect; nearly all actives have a fitted effect of over 50% in size
KB-V1 cytotox: kills drug-selected multidrug resistant KB-V1 cells. KB-V1 MDR cells viability, CellTiter-Glo, 72 h. Potency, µM (doses to about 46.1 µM), hits mostly cytotoxic. hit rate 3.4% among 400,000; also: % is scaled to controls: 0 for no effect and ±100 for the full control effect; nearly all actives have a fitted effect of over 60% in size
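KB-V1, DMEM (no phenol red) + 10% FBS; cpd pin-transferred, titration series; 72 h, 37 degrees C; CellTiter-Glo, luminescence. Data normalized, curve-fit.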
SW480 rerep: inducers of DNA re-replication in SW480 colon cancer cells; hit rate 1.8% among 340,000; SW480 DNA re-replication, Hoechst DNA content imaging, 48 h; Potency, µM (highest dose often 46.1 µM), for inactives: at the highest dose re-replication activation, actives largely listed as activators; also: % of control where 0% means no effect; nearly all actives have a fitted effect of over 55% in size
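250 cells/well; 23 nL cpd via pin tool; 48 hr, 37 C, 5% CO2; Hoechst 40 min; imager read of total nuclear intensity, ex 405/em 500-530 nm.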
KB-3-1 tox: kills parental KB-3-1 adenocarcinoma cells | KB-3-1 viability, CellTiter-Glo ATP luminescence, 72 h | Potency, µM (series often up to 46.1 µM), hits mostly cytotoxic | hit rate 1.4% among 400,000 | AID 1347075; also: % is scaled to controls: 0 for no effect and ±100 for the full control effect; nearly all actives have a fitted effect of over 60% in size
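Screening of KB-3-1 cells (DMEM, 10% FBS, phenol-red free) ran from lowest to highest compound concentration; after 72 h at 37 °C viability was read luminescently and curves fitted.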
HT1080NT lethal: kills 2HG-producing HT-1080-NT fibrosarcoma cells. HT-1080-NT fibrosarcoma viability, CellTiter-Glo ATP luminescence, 48 h. Potency, µM (top dose mostly 46.1 µM), inactives show at the top dose activity, negative = less viability, hits mostly cytotoxic. hit rate 1.6% among 360,000;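 also: NT is the 2HG producing partner of a matched IDH1 knockdown line; 0% = DMSO-treated cells and -100% = media-only wells without cells; nearly all actives have a fitted effect of over 55% in size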
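750 cells/well, RPMI + 5% FBS; 2 h settle, compound pin-transfer, 48 h at 37 degrees C. CellTiter-Glo 10 min RT, luminescence. Normalized to DMSO and media-only wells.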
An asterisk follows results filed as active; [ ] = another dose, or the depositor's remark. The list is not random: actives were taken first. Their share in the collection is about 8%. Calls follow the shape of the dose curve; as a rule, active = well fitted curve in the direction sought with a large enough effect; inconclusive = small, poorly fitted or top-dose-only effect, or another doubt; inactive = no such curve, though single readings can be large; an effect the other way counts as inactive or inconclusive. Potency is read from the fitted curve at half-maximal effect.

`COc1cc2c(cc1OC)C(c1ccc(O)cc1)NCC2` (configuration not stated) gave HT1080 IDH1KD tx 7%, MCF10A rerep 0%, KB-V1 cytotox inactive, SW480 rerep -2%, KB-3-1 tox inactive and HT1080NT lethal 0%.
COc1cccc(CN(C)C(=O)CN2C(=O)NC(c3ccccc3)(c3ccccc3)C2=O)c1 was read as HT1080 IDH1KD tx -5%, MCF10A rerep 1%, KB-V1 cytotox inactive, SW480 rerep -24%, KB-3-1 tox inactive and HT1080NT lethal 8%[9.24 µM].
CCOCCCn1c(SCC(=O)NCc2ccc3c(c2)OCO3)nc2ccccc2c1=O was read as HT1080 IDH1KD tx 1%, MCF10A rerep 13%, KB-V1 cytotox 15µM*, SW480 rerep -1%, KB-3-1 tox inactive and HT1080NT lethal 2%.
CCOC(=O)N1CCN(c2c(F)cc3[nH]c(=S)[nH]c3c2Br)CC1 was read as HT1080 IDH1KD tx inconclusive, MCF10A rerep 8.2µM*, KB-V1 cytotox 8.2µM*, SW480 rerep inconclusive, KB-3-1 tox inconclusive and HT1080NT lethal 16µM*.
`O=C(Nc1ccc2nc(-c3ccc(Br)o3)[nH]c2c1)c1cccs1` gave HT1080 IDH1KD tx inconclusive, MCF10A rerep 19%, KB-V1 cytotox 8.2µM*, SW480 rerep 3%, KB-3-1 tox inconclusive and HT1080NT lethal -1%.
For COc1ccc(CNC(=O)[C@H](Cc2c[nH]c3ccccc23)NC(=O)[C@@H]2Cc3ccccc3CN2)cc1 the results were HT1080 IDH1KD tx -12%, MCF10A rerep 15%, KB-V1 cytotox inactive, SW480 rerep 10%, KB-3-1 tox inactive and HT1080NT lethal -11%.
COc1ccccc1N(CC(=O)NC(C)(C)C)C(=O)Cn1nnc(-c2ccc(C)o2)n1 was read as HT1080 IDH1KD tx 10%, MCF10A rerep 18%, KB-V1 cytotox 2.3µM*, SW480 rerep 1%, KB-3-1 tox inactive and HT1080NT lethal 9%.
`COc1ccc(/C=C/c2c(-c3cccc(C)c3)oc3ccc(N4CCOCC4)cc23)cc1` gave HT1080 IDH1KD tx 0%, MCF10A rerep 9.2µM*, KB-V1 cytotox inactive, SW480 rerep 6%, KB-3-1 tox inactive and HT1080NT lethal -3%.
`N#CCSc1nc2c(c(=O)n1Cc1ccco1)C1(CCCC1)Cc1ccccc1-2` gave HT1080 IDH1KD tx inconclusive, MCF10A rerep 13µM*, KB-V1 cytotox inconclusive, SW480 rerep 18%, KB-3-1 tox inactive and HT1080NT lethal -25%.
Screening COc1ccc(CCC(=O)Nc2ccccc2C(F)(F)F)cc1 returned HT1080 IDH1KD tx 3%, MCF10A rerep -6%, KB-V1 cytotox inactive, SW480 rerep 1%, KB-3-1 tox inactive and HT1080NT lethal -1%.
O=C(O)CCn1ccc2cc(S(=O)(=O)N3CCCCC3)ccc21 was read as KB-V1 cytotox inactive and KB-3-1 tox inactive.
`COc1ccc(-n2ncc3c(N4CCN(c5cc(C)ccc5C)CC4)ncnc32)cc1` gave HT1080 IDH1KD tx 2%, MCF10A rerep 2%, KB-V1 cytotox inactive, SW480 rerep -10%, KB-3-1 tox inactive and HT1080NT lethal -1%.
O=C(CSc1c2c(nc3cc(Cl)ccc13)CCCC2)NCCCN1CCOCC1 was read as HT1080 IDH1KD tx inconclusive, MCF10A rerep 23µM*, KB-V1 cytotox inactive, SW480 rerep inconclusive, KB-3-1 tox inactive and HT1080NT lethal inconclusive.
`COc1cccc(C(C(=O)NC2CCCC2)N2CCN(c3cc(C)ccc3C)CC2)c1OC` (configuration not stated) gave HT1080 IDH1KD tx inconclusive, KB-V1 cytotox 16µM*, KB-3-1 tox inconclusive and HT1080NT lethal inconclusive.
